# Rows were chosen to be rich in hits. Some 2.3% of all compounds tested hit in one or more screens of this group.
# Mcl-1 Bim block: inhibitors of Bim peptide binding to Mcl-1, primary screen, biochemical, bead-based flow cytometry, multiplex; Induced myeloid leukemia cell differentiation protein Mcl-1 (Homo sapiens), Q07820; Bim peptide-Mcl-1 binding; inhibition, % at 10 µM; 0.1% of 190,000 active; AID 1009, 2008; in the data active = inhibition above about 40%;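 note: 0% = no compound tracer wells and 100% = peptide blocker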
# Target sequence (Q07820 whole entry, looked up): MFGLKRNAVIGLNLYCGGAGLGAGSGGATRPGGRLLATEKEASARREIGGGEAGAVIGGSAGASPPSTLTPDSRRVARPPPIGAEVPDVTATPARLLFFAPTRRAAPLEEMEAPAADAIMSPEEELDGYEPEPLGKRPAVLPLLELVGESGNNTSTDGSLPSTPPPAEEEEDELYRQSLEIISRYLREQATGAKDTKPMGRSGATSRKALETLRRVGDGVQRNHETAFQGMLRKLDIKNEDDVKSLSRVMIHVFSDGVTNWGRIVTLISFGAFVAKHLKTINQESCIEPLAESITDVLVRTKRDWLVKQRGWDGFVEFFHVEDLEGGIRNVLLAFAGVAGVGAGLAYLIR
# Mcl1-Bid inh: Mcl-1/Bid binding inhibitors, primary screen, biochemical, TR-FRET, 1536-well | 0.97% of 220,000 active | inhibition, % at 21.7 µM | TR-FRET Mcl-1/Bid-Dy647 peptide binding | Induced myeloid leukemia cell differentiation protein Mcl-1 (Homo sapiens), Q07820;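 active = compounds that cut the binding signal by more than half at the single screening dose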;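 note: His-tagged Mcl-1 with europium anti-His antibody binding Bid BH3 peptide; 0% = Mcl-1 plus peptide wells and 100% = peptide-only wells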
# BCLXL inh: inhibitors of human Bcl-xL, primary screen, biochemical, fluorescence polarization, HTS; Bcl-2-like protein 1 (Homo sapiens), Q07817; GST-Bcl-xL / FITC-Bim BH3 peptide fluorescence polarization; inhibition, % at 10.9 µM; 0.7% of 320,000 active; AID 2129, 2009;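 active = inhibition above the mean of all tested compounds plus 3 SD, cutoff set per campaign, cut at about 30% in these data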;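 note: 0% = DMSO wells and 100% = unlabeled Bim-BH3 peptide competitor; inhibitors lower millipolarization by displacing the labeled peptide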
# Target sequence (Q07817 whole entry, looked up): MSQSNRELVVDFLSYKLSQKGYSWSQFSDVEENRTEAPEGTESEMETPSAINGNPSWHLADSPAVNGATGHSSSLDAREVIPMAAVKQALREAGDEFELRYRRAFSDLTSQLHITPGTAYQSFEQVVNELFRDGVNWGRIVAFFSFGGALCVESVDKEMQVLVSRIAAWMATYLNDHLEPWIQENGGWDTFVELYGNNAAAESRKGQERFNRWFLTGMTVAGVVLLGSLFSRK
# GLD-1 RNA inh: GLD-1/TGE RNA complex disruptors, primary screen, biochemical, fluorescence polarization. Female germline-specific tumor suppressor gld-1 (Caenorhabditis elegans), Q17339. purified GLD-1 + fluorescein TGE RNA. inhibition, % at 5.96 µM. 0.44% of 320,000 active;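 active = percent inhibition above a per-plate cutoff, the plate mean of test compounds plus 3 SD, cut at about 30% in these data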;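 note: 0% = DMSO wells with GLD-1 and probe and 100% = wells lacking GLD-1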
# MCL1-BIM inh: inhibitors of MCL1 binding to BIM-BH3, primary screen, biochemical, fluorescence polarization. Induced myeloid leukemia cell differentiation protein Mcl-1 (Homo sapiens), Q07820. AID 2057, 2009. GST-MCL1 / FITC-Bim-BH3 fluorescence polarization. inhibition, % at 10.9 µM. 0.68% of 320,000 active;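 active = inhibition above the mean inhibition of all tested compounds plus 3 SD, set per campaign, cut at about 40% in these data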;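 note: 0% = DMSO wells and 100% = unlabeled Bim-BH3 peptide control; higher means more loss of mP so more displacement of Bim peptide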
# Mcl1 Noxa PPI: Mcl-1/Noxa binding inhibitors, primary screen, biochemical, TR-FRET, 1536-well; AID 1022, 2008; Induced myeloid leukemia cell differentiation protein Mcl-1 (Homo sapiens), Q07820; TR-FRET Mcl-1/Noxa peptide binding, 2 h; 1.5% of 220,000 active; inhibition, % at 21.7 µM;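 active = compounds that cut the protein-peptide binding signal by more than 50% relative to plate controls in a single-dose test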;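 note: His-tagged Mcl-1 with rhodamine Noxa BH3 peptide and terbium anti-His antibody; 0% = Mcl-1 plus Noxa peptide wells and 100% = peptide-only wells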
# An asterisk follows results filed as active; nt = not tested or not shown.
SMILES,Mcl-1 Bim block,Mcl1-Bid inh,BCLXL inh,GLD-1 RNA inh,MCL1-BIM inh,Mcl1 Noxa PPI
C[C@H](CO)N1C[C@H](C)[C@@H](CN(C)S(C)(=O)=O)Oc2ccc(NS(=O)(=O)c3ccccc3)cc2C1=O,nt,nt,nt,5,nt,nt
COC(=O)c1ccccc1NC(=O)CN1C(=O)c2ccccc2C1=O,nt,nt,6,0,13,nt
Cc1cc(=O)c(C(=O)c2ccccc2)c(C)o1,nt,nt,37*,6,-1,nt
CS(=O)(=O)c1cccc(NC(=O)C2CCCN2S(=O)(=O)c2ccc(F)cc2)c1 (centres undefined),nt,nt,5,4,6,nt
Cc1cccc(Cn2c(C)nc3c(N)c(C)c(C)cc32)c1,0,91*,6,-1,7,-12
CC1CCc2nc3sc4c(c3c(N)c2C1)CCCC4 (centres undefined),-2,-51,8,3,3,31
COc1ccc(OC)c(C2=C/C(=C/c3ccccn3)C(=O)O2)c1,-3,-7,31*,-58,2,22
CC(C)=CCc1c(O)ccc2c1OC(c1ccc(O)c(O)c1)CC2=O (centres undefined),-1,-6,7,10,16,33
Cc1cc(C)cc(NC(=O)CSc2nc(N)c(NC(=O)c3ccc(Br)o3)c(=O)[nH]2)c1,nt,nt,2,-6,-4,nt
COc1ccc(N2CCN(C(CNS(=O)(=O)c3ccc4c(c3)OCCO4)c3ccco3)CC2)cc1 (centres undefined),52*,-29,-1,-1,-2,27
O=[N+]([O-])c1ccccc1/C=N/n1c(-c2cccnc2)n[nH]c1=S,-9,-37,-24,8,-17,46
Cc1cc(C)c(NC(=O)c2cccc3c2C(=O)N(C2CCCCC2)C3)c(C)c1,nt,nt,-2,3,-1,nt
Cc1nc(NC(=O)c2ccccc2)sc1-c1csc(Nc2cccc(Cl)c2)n1,0,94*,-7,-8,-23,98*
COc1cccc(-c2cc(C(F)(F)F)nc(N3CCOCC3)n2)c1,0,-24,6,-2,6,-15
O=[N+]([O-])c1cccc(N/N=C/c2cccc(O)c2O)c1,4,-35,4,6,3,67*
CN(C)c1ccc(/C=C(\C#N)C(=O)c2ccccc2)cc1,nt,-60,-69,-161,-149,21
O=C(CCCN1C(=O)/C(=C/c2cccs2)SC1=S)Nc1ccc(O)c(C(=O)O)c1,1,-65,nt,nt,nt,38
CC1(C)Cc2c(C#N)c(N3CCN(C(=O)c4ccccc4Cl)CC3)nc(-c3ccco3)c2CS1,0,-21,33*,13,43*,46
CCS(=O)(=O)N1CCN(C(C)CCc2ccccc2)CC1 (centres undefined),1,77*,6,5,4,91*
CCOC(=O)c1nnn(CC(=O)Nc2ccccc2)c1C(=O)OCC,-3,-30,0,7,-2,8
Cc1ccc(S(=O)(=O)c2c(N)n(Cc3ccco3)c3nc4ccccc4nc23)cc1C,-1,-28,32*,20,15,12
CCC(=O)Oc1ccc2c(=O)c(-c3ccc4ccccc4n3)c(CC)oc2c1C,-6,-20,-1,1,1,82*
CCN(CC)CCOC(=O)c1ccc(N/C=C(/C#N)c2nc(-c3ccc4c(c3)OCO4)cs2)cc1,nt,63*,-29,1,10,69*
C/C(Cc1ccccc1)=N\NC(=O)CNC(=O)c1ccc(F)cc1,nt,nt,0,3,0,nt
C=C1CCN(CC(=O)OC)S(=O)(=O)c2ccccc21,nt,-8,0,-1,2,16
SMILES,Mcl-1 Bim block,Mcl1-Bid inh,BCLXL inh,GLD-1 RNA inh,MCL1-BIM inh,Mcl1 Noxa PPI
CCCCn1c(=O)nc2n(-c3ccccc3)c3ccccc3cc-2c1=O,0,64*,11,6,11,5
Cc1oc2c(CN3CCCC3)c(O)ccc2c(=O)c1-c1ccccc1,2,-32,1,4,3,-5
C=CCn1c(=S)[nH]c2scc(-c3cccs3)c2c1=O,1,-63,nt,nt,nt,11
O=C1C2C3C=CC(CC3)C2C(=O)N1c1ccc(F)cc1 (centres undefined),nt,nt,0,-1,3,nt
O=C1CCCc2oc3c(cc(NS(=O)(=O)c4ccc5c6c(cccc46)C(=O)N5)c4ccccc43)c21,nt,-76,9,12,6,61*
Cc1nn(C)cc1S(=O)(=O)N1CCN(Cc2ccccc2Cl)CC1,9,-50,5,8,8,21
COC(=O)Nc1ccc(SCC(=O)c2cccc([N+](=O)[O-])c2)cc1,nt,nt,9,-10,10,nt
O=C(NCc1ccco1)c1cccc2c1C(=O)c1ccc(N3CCCC3)cc1S2(=O)=O,nt,nt,nt,31*,nt,nt
CC1CN(C2CCN(S(=O)(=O)c3ccccc3)CC2)CC(C)O1 (centres undefined),-4,34,11,5,8,24
O=C(/C=C/c1cccc(OCc2ccccc2)c1)c1cccnc1,-4,55*,6,6,6,30
COc1ccc2nc(NC(=O)Nc3cccc4ccccc34)sc2c1,0,-33,5,-4,-3,75*
O=C(COc1ccc(S(=O)(=O)N2CCCC2)cc1Cl)NC1CC1,-1,95*,-1,0,1,9
CCn1cc(C(=O)N[C@H](C(=O)NCCCn2ccnc2)C(C)C)c(=O)c2cc3c(cc21)OCO3,nt,nt,0,1,-2,nt
N=C1/C(=C\c2coc3ccc(O)cc3c2=O)C(=O)N=C2SC=CN12,nt,-28,61*,55*,-23,45
COc1ccc(NC(=O)CSc2nnc(-c3ccco3)c(-c3ccco3)n2)cc1OC,nt,nt,11,-1,8,nt
Cc1ccc(C(=O)N/C(=C\c2ccc3c(c2)OCO3)C(=O)Nc2ccc(C(=O)O)cc2)cc1,2,5,4,-4,-4,1
S=C(Nc1ccc2nsnc2c1)N1CCCCCC1,-2,-49,32*,18,30,7
COc1ccc(-c2n[nH]c(=S)n2-c2ccc3c(c2)OCCO3)cc1,-3,-52,-15,4,-13,45
c1ccc(-c2cc(-c3nn4c(-c5ccco5)nnc4s3)c3ccccc3n2)cc1,4,38,9,1,13,51*
N=C1/C(=C/c2coc3ccccc3c2=O)C(=O)N=C2SC(c3ccco3)=NN12,nt,-82,-26,-35,-52,46
CN(C)CCN(C(=O)c1ccccc1Cl)c1nc2c(Cl)cccc2s1,-4,57*,7,5,0,-7

# Screens as filed in PubChem BioAssay.
